Shown are actives, neighbours in structure and some others; about 2% of the full set was active somewhere.
M1 PAM parental: M1 PAM counterscreen hit in parental CHO-K1 cells; ATP EC20, Fluo-8 calcium fluorescence; 0% at ATP EC20, 100% at ATP max; activation, % at 3 µM; 360,000 tested, 0.02% active; AID 602247;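 active = activation above the run cutoff, the mean activation of all test compounds plus 3 SD, cut at about 40% in these data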;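 note: peak over basal fluorescence ratio in a 140 s read after ATP addition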
M1 ag parental: nonselective activator or artifact in parental CHO-K1 cells; Fluo-8 calcium fluorescence; scaled to maximal ATP response, vehicle zero; activation, % at 3 µM; 360,000 tested, 0.48% active; in the data active = activation above about 15%;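 note: untransfected CHO-K1 host cells lacking M1 receptor as counterscreen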
CHRM4 antagonist: CHRM4 antagonism in calcium assay; inhibition, % at 3 µM; 360,000 tested, 0.73% active; CHO-hM4 cells, ACh EC80, Fluo-8 calcium fluorescence;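 active = inhibition above its plate's cutoff, the mean inhibition of sample wells plus 3 SD, cut at about 27% in these data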;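 note: 0% = acetylcholine EC80 with DMSO and 100% = DMSO without agonist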
Target sequence (P08173 whole entry, looked up): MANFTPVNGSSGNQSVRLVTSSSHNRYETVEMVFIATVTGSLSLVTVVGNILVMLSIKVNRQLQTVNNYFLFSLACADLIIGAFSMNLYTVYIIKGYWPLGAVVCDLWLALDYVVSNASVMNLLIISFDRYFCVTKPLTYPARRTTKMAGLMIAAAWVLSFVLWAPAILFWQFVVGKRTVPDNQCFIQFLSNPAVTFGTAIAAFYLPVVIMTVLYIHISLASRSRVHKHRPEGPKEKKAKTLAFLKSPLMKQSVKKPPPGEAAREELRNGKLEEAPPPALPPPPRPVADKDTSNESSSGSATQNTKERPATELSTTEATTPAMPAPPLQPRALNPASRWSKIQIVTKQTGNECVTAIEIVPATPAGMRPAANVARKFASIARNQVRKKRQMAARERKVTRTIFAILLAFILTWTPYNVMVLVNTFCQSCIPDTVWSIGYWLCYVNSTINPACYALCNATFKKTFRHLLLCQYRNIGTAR
CHRM4 PAM: positive allosteric modulators of human muscarinic M4 receptor | CHO-K1 hM4/Gqi5, Fluo-8 calcium fluorescence, ACh EC20; 0% = ACh EC20, 100% = maximal ACh | AID 624126 | 360,000 tested, 0.4% active | activation, % at 3 µM;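 active = activation above its plate's cutoff, the mean activation of sample wells plus 3 SD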
CHO-K1 Ca antag: counter-screen for M1 antagonists: effect in parental CHO-K1 cells; 360,000 tested, 0.6% active; ATP-induced calcium, Fluo-8 fluorescence; AID 602250; inhibition, % at 3 µM;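 active = inhibition above a per-plate cutoff, the plate's mean sample inhibition plus 3 SD, cut at about 24% in these data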;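 note: 0% = DMSO plus EC80 ATP and 100% = DMSO alone without ATP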
M4 ag: agonists of human muscarinic M4 receptor (CHRM4); CHO-K1 hM4/Gqi5, Fluo-8 calcium fluorescence; vehicle 0%, full acetylcholine response 100%; AID 624127; activation, % at 3 µM; 360,000 tested, 0.14% active; P08173;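 active = activation above the run mean over all test wells plus 3 SD, cut at about 32% in these data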;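 note: peak over basal fluorescence ratio per well then scaled between controls; 0% = DMSO wells and 100% = acetylcholine at EC100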
* = called active by the depositor.

SMILES	M1 PAM parental	M1 ag parental	CHRM4 antagonist	CHRM4 PAM	CHO-K1 Ca antag	M4 ag
NC(=O)C1C2C=CC(C2)C1c1ccccc1 (centres undefined)	-8.3	-0.4	7.2	-1.2	14.5	0.2
COc1ccc(-c2noc(COc3ccccc3OC)n2)cc1OC	8.1	1.2	-11.3	-3.7	10.3	4.8
Cc1cc(Nc2ccc(Br)cc2F)n2nc(C)nc2n1	41.0*	-0.5	-8.5	4.3	1.0	-2.3
CCN1/C(=C\C=C(C(C)=O)C(C)=O)Sc2ccccc21	5.3	16.7*	-1.4	-0.6	2.6	7.3
COc1ccc(C(=O)N2CCC3(CC2)NCCc2[nH]cnc23)cc1OC	6.3	5.1	2.4	4.4	-4.8	-0.1
O=C(C1CCC(CNS(=O)(=O)c2cccs2)CC1)N1CCN(c2ccc(Cl)cc2)CC1 (centres undefined)	19.0	15.9*	0.0	4.7	-2.5	5.8
Cc1cc(Nc2ccc(Cl)cc2)nc(NCc2ccccc2)n1	16.2	8.5	-0.1	-0.8	12.1	9.3
O=C(NC1CCCC1)c1ccc2nc(-c3ccco3)c(-c3ccco3)nc2c1	-6.3	0.0	1.4	-8.3	26.1*	1.1
CC(C)CC(=O)OC1C(N2CCOCC2)c2c(ccc(/C=C/C(=O)N3CCOCC3)c2O)OC1(C)C (centres undefined)	14.0	15.3*	3.1	-1.9	3.6	0.3
CCC(=O)Nc1cc2c(cc1Cl)-c1ccccc1C2	-3.6	2.3	-1.2	2.1	-10.2	3.5
CCc1nc2c(OCc3c(C)noc3C)cccn2c1N(C=O)Cc1ccc(OC)cc1	41.0*	-1.1	-7.5	0.3	-10.2	-2.3
C=CCC(O)(CCN1CCCCC1)c1ccccc1 (centres undefined)	6.9	0.1	32.8*	-24.1	-13.5	0.2
NNC(=O)c1cc(C23CC4CC(CC(C4)C2)C3)[nH]n1	-8.2	17.2*	7.6	-2.0	2.3	-0.8
COC(=O)C1=CN(c2ccc(F)cc2)C=C(C(=O)OC)C1c1ccc([N+](=O)[O-])cc1	2.6	-0.2	-4.4	-1.5	-7.0	-0.1
COc1cccc2cc(-c3ccccc3)oc12	10.8	0.0	-8.2	4.0	-3.0	-0.8
Cc1ccc(SCCC(=O)Nc2cccc(N(C)S(C)(=O)=O)c2)cc1	-1.6	25.0*	2.5	4.9	41.8*	6.2
CCn1c(SC(C)C)nnc1-c1cc(-c2ccccc2)sc1N	-9.3	-0.2	4.2	-8.2	27.8*	-0.7
C=C(C)C(=O)OCC(O)COc1ccc(C(C)(C)c2ccc(OCC(O)COC(=O)C(=C)C)cc2)cc1 (centres undefined)	-3.4	8.4	31.9*	-14.1	18.5	25.9
CC1CC1c1ccc(/C=C(\C#N)C(=O)Nc2cc(Cl)ccc2Cl)o1 (centres undefined)	4.8	0.2	-6.1	20.8*	5.6	1.0
CCN1C(=NCc2ccco2)N[C@@H](c2cccc(C(F)(F)F)c2)C(C(=O)OC)=C1C	-3.5	1.1	27.1*	2.3	-10.1	3.3
O=C1Nc2ccccc2Oc2cc([N+](=O)[O-])cc(Oc3ccccc3)c21	7.8	3.9	-34.3	2.5	2.7	2.3
CCC1(C(=O)NC(=Nc2ccccc2)Nc2ccccc2)CCOC1=O (centres undefined)	17.9	1.1	-10.1	-1.4	-9.2	2.3
C[C@H](CO)N1C[C@H](C)[C@H](CN(C)S(=O)(=O)c2cccs2)Oc2ccc(NC(=O)Nc3ccc4c(c3)OCO4)cc2CC1=O	-1.4	-0.2	40.7*	-15.7	-9.9	1.3
Cn1c(=O)[nH]c2nnc(-c3ccc(Cl)c(Cl)c3)nc2c1=O	14.3	4.0	-6.9	-9.9	-2.1	0.8
CCOCCOC(=O)c1[nH]c2c(c1C)C(=O)CC(c1ccccc1)C2 (centres undefined)	-5.2	5.7	-9.3	-9.1	8.3	10.6
COc1ccc(CNC(=O)C(c2ccco2)N(C(=O)CNS(=O)(=O)c2ccccc2)c2ccccc2C)cc1 (centres undefined)	13.7	53.5*	10.9	-12.3	11.1	22.6
COCCn1c(SCC(=O)c2c(N)n(C3CC3)c(=O)[nH]c2=O)nc2ccccc21	9.5	-0.2	3.8	10.2	-8.2	-0.3
O=C1CC(=C(c2ccccc2)c2ccccc2)C(=O)N1CCN1CCN(c2cccc(Cl)c2)CC1	1.6	0.6	16.8	8.7	-0.5	1.1

Source: PubChem (The Scripps Research Institute Molecular Screening Center)
